Records with an inconclusive call do not appear. The source made the active and inactive calls. Calls come from the whole dose curve; as a rule, active = well fitted curve in the direction sought with a large enough effect in the repeat runs; inconclusive = weak or mixed curves; inactive = no such curve, though single readings can be large; an effect the other way counts as inactive or inconclusive.
Legend:
[1] = Human pregnane X receptor (PXR) small molecule agonists, qHTS cell viability counter screen (AID 1346977); note: nearly all actives have a fitted effect of over 50% in size
Summary of the method: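 Fluorescence read-out (CellTiter-Fluor) of viability in PXR-Luc HepG2 cells, multiplexed with the luciferase agonist read. Compounds in DMSO added after 5hr plating; 24hr total exposure at 37C, 5% CO2.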

[2] = Caspase-3/7 induction in HepG2 cells by small molecules, qHTS assay (AID 1346978); note: nearly all actives have a fitted effect of over 15% in size
Summary of the method: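 Wild-type HepG2 cells (2,000/well) were settled 5 h at 37 C, 5% CO2, then exposed to compounds in DMSO for 17 h. Caspase-3/7 activity was read by luminescence 30 min after adding Caspase-Glo 3/7 reagent at room temperature.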

[3] = Caspase-3/7 induction in CHO-K1 cells by small molecules, qHTS cell viability counter screen (AID 1346979); note: nearly all actives have a fitted effect of over 35% in size; note: potency is the fitted concentration of half-maximal effect
Summary of the method: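 CHO-K1 wt, 1,500 cells/well; 5hr pre-incubation 37C/5% CO2; compound pin transfer (DMSO); 16hr exposure; CellTiter-Fluor added, 1hr, fluorescence read.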

[4] = Caspase-3/7 induction in CHO-K1 cells by small molecules, qHTS assay (AID 1346980); note: nearly all actives have a fitted effect of over 15% in size
Summary of the method: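 Wild-type cells were seeded at 1,500 per well and settled 5 hr at 37 C, 5% CO2, then exposed to DMSO-dissolved compounds for 17 hr. Caspase-Glo 3/7 reagent was added, and luminescence was read after 30min at room temperature.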

[5] = Caspase-3/7 induction in HepG2 cells by small molecules, qHTS cell viability counter screen (AID 1346981); note: series mostly up to about 92 µM; nearly all actives have a fitted effect of over 30% in size
Summary of the method: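 Fluorescence read-out of live-cell protease activity (CellTiter-Fluor) after 1 hr with reagent. This was measured in the same wells as the caspase-3/7 luminescence, on HepG2 cells exposed to DMSO-dissolved compounds for 16 hr at 37 C.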

[6] = target: Cytochrome P450 2C19 (Homo sapiens) (UniProt P33261); assay: Cytochrome P450 Family 2 Subfamily C Member 19 (CYP2C19) small molecule antagonists: luciferase reporter qHTS assay (AID 1671197); note: nearly all actives have a fitted effect of over 65% in size; note: potency is the fitted concentration of half-maximal effect
Cytochrome P450 2C19 (Homo sapiens), sequence (P33261 whole entry, looked up): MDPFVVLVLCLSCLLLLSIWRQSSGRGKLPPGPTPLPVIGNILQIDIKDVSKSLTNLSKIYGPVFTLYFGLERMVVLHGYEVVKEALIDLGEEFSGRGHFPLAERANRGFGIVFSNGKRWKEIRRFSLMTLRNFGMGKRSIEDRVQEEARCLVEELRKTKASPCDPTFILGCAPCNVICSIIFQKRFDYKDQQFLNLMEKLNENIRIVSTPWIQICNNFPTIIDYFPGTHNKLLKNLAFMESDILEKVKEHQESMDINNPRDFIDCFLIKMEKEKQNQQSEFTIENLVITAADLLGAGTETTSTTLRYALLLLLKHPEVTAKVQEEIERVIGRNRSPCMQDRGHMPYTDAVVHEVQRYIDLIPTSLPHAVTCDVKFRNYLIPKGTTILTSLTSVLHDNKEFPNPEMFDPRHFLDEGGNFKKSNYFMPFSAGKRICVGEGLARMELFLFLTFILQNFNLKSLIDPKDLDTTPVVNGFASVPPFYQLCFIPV
Summary of the method: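 Light output is proportional to CYP2C19 activity: proluciferin substrate is converted to luciferin, then detected by a luciferin detection reagent that also stops the 1 h, 37C NADPH-driven reaction. Ketoconazole serves as positive control.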

[7] = target: Cytochrome P450 1A2 (Homo sapiens) (UniProt P05177); assay: Cytochrome P450 Family 1 Subfamily A Member 2 (CYP1A2) small molecule antagonists: luciferase reporter qHTS assay (AID 1671199); note: nearly all actives have a fitted effect of over 50% in size; note: potency is the fitted concentration of half-maximal effect
Cytochrome P450 1A2 (Homo sapiens), sequence (P05177 whole entry, looked up): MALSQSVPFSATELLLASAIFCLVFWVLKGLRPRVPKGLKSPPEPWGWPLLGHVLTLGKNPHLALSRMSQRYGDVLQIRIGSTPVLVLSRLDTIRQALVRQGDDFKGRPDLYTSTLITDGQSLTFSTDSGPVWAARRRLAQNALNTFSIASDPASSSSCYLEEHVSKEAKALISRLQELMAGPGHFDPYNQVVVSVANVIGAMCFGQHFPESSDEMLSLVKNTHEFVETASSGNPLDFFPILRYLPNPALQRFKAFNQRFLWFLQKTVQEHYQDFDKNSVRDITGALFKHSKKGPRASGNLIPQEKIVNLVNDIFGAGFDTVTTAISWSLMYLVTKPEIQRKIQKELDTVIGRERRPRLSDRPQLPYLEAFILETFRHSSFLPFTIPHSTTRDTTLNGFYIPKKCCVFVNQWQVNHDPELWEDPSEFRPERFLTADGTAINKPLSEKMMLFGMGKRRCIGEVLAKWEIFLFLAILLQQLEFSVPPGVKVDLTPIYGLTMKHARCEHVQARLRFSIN
Summary of the method: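 Luminescence readout (relative luminescence units) after luciferin detection reagent, 20 min RT. Preceded by 1 h room-temperature CYP1A2 reaction with NADPH regeneration solution following 10 min compound preincubation with enzyme and proluciferin substrate. Furafylline positive control.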

[8] = target: Voltage-gated inwardly rectifying potassium channel KCNH2 (Homo sapiens) (UniProt Q12809); assay: Human Ether-a-go-go-Related Gene (hERG) channel small molecule antagonists: fluorescence cell-based qHTS assay (AID 1671200);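 note: hERG-expressing U2OS cells given a thallium stimulus after FluxOR II dye loading; series mostly up to about 77 µM; nearly all actives have a fitted effect of over 50% in size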
Voltage-gated inwardly rectifying potassium channel KCNH2 (Homo sapiens), sequence (Q12809 whole entry, looked up): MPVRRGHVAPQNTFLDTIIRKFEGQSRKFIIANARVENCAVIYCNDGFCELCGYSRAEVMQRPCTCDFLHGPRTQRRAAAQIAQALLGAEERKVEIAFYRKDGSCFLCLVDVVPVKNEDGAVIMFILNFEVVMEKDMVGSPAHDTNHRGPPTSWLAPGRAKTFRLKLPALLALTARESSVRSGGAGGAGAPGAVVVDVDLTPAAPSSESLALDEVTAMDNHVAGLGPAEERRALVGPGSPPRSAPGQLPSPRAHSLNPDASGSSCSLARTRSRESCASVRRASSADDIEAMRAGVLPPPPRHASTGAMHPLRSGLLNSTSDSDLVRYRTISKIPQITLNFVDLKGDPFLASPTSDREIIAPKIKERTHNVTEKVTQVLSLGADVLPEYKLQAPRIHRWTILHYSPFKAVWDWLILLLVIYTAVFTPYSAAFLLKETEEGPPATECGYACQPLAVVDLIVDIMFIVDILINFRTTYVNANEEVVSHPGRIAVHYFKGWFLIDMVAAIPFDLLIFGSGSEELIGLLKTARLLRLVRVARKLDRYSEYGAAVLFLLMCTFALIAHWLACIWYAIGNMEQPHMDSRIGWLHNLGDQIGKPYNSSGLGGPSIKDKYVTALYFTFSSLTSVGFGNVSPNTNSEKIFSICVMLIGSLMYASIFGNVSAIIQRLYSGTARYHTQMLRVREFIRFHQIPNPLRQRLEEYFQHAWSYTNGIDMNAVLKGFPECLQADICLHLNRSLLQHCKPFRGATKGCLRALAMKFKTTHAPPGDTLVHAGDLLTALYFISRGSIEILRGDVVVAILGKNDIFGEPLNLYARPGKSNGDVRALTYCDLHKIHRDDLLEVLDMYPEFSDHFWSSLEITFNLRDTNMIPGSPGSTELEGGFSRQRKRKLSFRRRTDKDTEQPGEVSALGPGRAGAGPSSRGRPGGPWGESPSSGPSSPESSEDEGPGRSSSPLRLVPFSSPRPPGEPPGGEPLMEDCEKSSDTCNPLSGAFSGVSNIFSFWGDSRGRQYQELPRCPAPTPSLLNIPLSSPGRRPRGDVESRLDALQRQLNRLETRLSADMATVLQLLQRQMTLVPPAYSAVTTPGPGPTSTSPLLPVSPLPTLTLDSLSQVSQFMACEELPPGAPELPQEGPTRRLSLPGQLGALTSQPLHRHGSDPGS
Summary of the method: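 Read-out: thallium influx as a surrogate for potassium, tracked as fluorescence (480 nm ex/540 nm em) every second for 2 min after Stimulus Buffer addition in dye-loaded hERG-U2OS cells.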

[9] = target: Cytochrome P450 3A4 (Homo sapiens) (UniProt P08684); assay: Cytochrome P450 Family 3 Subfamily A Member 4 (CYP3A4) small molecule antagonists: luciferase reporter qHTS assay (AID 1671201); note: nearly all actives have a fitted effect of over 50% in size; note: potency is the fitted concentration of half-maximal effect
Cytochrome P450 3A4 (Homo sapiens), sequence (P08684 whole entry, looked up): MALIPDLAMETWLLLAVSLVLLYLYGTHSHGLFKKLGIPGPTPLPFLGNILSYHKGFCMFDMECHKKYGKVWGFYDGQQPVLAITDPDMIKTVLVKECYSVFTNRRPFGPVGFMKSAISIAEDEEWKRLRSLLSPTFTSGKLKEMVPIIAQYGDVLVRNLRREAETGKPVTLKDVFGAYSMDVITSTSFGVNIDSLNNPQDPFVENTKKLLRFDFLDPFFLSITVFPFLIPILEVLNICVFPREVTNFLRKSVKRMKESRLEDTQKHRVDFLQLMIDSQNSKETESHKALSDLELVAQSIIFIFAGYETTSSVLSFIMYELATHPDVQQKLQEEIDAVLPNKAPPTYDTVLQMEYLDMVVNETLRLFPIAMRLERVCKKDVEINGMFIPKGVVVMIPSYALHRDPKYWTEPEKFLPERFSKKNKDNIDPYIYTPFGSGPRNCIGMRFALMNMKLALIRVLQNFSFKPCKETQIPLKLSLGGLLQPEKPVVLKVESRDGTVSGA
Summary of the method: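 Luminescent readout (RLU) proportional to CYP3A4 activity, from luciferin generated off a proluciferin substrate. Enzyme–substrate mix plus compound 10 min at room temp, NADPH regeneration 1 h, detection reagent 20 min.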

[10] = target: Nuclear receptor subfamily 1 group I member 2 (Homo sapiens) (UniProt O75469); assay: Human pregnane X receptor (PXR) small molecule agonists, qHTS assay (AID 1346982); note: nearly all actives have a fitted effect of over 35% in size; note: potency is the fitted concentration of half-maximal effect
Nuclear receptor subfamily 1 group I member 2 (Homo sapiens), sequence (O75469 whole entry, looked up): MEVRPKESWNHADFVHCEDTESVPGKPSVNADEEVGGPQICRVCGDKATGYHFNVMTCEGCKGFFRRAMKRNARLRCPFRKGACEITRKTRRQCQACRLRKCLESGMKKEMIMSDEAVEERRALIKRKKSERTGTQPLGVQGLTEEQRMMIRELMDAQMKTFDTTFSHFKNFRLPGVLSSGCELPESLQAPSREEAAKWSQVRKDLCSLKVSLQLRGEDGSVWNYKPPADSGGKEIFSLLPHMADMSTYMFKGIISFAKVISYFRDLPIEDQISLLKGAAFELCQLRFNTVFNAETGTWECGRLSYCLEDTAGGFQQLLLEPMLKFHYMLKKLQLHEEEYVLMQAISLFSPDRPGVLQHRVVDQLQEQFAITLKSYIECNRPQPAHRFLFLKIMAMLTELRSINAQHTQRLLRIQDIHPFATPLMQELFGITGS
Summary of the method: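 HepG2 PXR-Luc reporter line, 5% charcoal-stripped FBS; 5 hr pre-incubation, compound (DMSO) 24 hr at 37 C/5% CO2; ONE-Glo 30 min RT; luminescence read-out.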

[11] = target: Cytochrome P450 2D6 (Homo sapiens) (UniProt P10635); assay: Cytochrome P450 Family 2 Subfamily D Member 6 (CYP2D6) small molecule antagonists: luciferase reporter qHTS assay (AID 1671196); note: nearly all actives have a fitted effect of over 50% in size; note: potency is the fitted concentration of half-maximal effect
Cytochrome P450 2D6 (Homo sapiens), sequence (P10635 whole entry, looked up): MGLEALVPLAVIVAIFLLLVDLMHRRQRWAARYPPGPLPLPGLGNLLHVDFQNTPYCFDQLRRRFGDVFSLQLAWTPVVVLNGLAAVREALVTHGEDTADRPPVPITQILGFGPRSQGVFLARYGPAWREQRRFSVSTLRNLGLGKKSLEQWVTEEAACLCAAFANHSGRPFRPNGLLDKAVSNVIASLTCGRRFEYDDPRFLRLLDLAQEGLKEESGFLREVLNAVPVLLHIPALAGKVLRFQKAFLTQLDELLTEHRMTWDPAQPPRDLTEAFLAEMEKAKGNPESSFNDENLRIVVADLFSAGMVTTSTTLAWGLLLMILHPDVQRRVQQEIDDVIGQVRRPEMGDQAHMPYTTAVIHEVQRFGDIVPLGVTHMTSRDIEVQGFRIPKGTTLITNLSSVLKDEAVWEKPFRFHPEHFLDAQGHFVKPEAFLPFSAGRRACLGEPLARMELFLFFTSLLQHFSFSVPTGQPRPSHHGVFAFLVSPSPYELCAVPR
Summary of the method: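 Luminogenic proluciferin substrate, CYP2D6 enzyme; 10 min RT preincubation with compound, NADPH regeneration system added, 1 h RT. Stop/detection reagent, 20 min RT, luminescence read (RLU). Signal proportional to CYP activity.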

[12] = target: Cytochrome P450 2C9 (Homo sapiens) (UniProt P11712); assay: Cytochrome P450 Family 2 Subfamily C Member 9 (CYP2C9) small molecule antagonists: luciferase reporter qHTS assay (AID 1671198); note: nearly all actives have a fitted effect of over 50% in size; note: potency is the fitted concentration of half-maximal effect
Cytochrome P450 2C9 (Homo sapiens), sequence (P11712 whole entry, looked up): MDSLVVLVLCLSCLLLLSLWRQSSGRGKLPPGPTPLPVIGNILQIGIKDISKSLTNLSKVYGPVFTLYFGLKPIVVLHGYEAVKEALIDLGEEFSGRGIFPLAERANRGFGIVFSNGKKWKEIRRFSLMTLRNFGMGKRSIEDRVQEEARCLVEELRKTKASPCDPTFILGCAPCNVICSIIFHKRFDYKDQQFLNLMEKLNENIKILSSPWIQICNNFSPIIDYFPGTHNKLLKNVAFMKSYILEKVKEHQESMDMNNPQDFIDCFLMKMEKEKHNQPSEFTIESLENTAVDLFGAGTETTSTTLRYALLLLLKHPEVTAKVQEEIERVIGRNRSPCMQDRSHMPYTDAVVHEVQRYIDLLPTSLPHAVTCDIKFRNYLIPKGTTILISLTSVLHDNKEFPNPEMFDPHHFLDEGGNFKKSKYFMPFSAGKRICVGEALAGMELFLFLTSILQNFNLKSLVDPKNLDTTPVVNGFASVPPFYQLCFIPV
Summary of the method: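 CYP2C9 activity was measured with a P450-Glo proluciferin substrate. Enzyme–substrate mix was held with compound for 10 min at room temperature, then NADPH regeneration solution was added for 1 h at 37C. Luciferin product was read as luminescence.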

[13] = target: Nuclear receptor subfamily 1 group I member 2 (Rattus norvegicus) (UniProt Q9R1A7); assay: Rat pregnane X receptor (rPXR) activation by small molecules, qHTS assay (AID 1346983); conditions: rPXR luciferase reporter cells, One-Glo luminescence, 24 h; active compounds read high; note: nearly all actives have a fitted effect of over 20% in size
Nuclear receptor subfamily 1 group I member 2 (Rattus norvegicus), sequence (Q9R1A7 whole entry, looked up): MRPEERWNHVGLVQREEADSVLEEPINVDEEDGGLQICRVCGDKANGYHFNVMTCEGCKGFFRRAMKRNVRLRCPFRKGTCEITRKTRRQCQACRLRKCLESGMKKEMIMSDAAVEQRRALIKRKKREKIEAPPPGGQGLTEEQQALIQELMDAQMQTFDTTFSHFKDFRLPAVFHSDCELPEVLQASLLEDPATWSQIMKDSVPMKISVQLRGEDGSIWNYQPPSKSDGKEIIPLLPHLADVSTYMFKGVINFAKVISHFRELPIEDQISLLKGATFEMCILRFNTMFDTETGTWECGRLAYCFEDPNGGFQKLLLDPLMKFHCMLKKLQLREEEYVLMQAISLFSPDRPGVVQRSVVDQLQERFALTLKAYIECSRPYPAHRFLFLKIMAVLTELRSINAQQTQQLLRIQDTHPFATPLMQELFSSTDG
Summary of the method: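 Cell-based rPXR luciferase reporter assay, 2,000 cells per well, rested 5hr at 37 C before compound addition in DMSO, then 24 hr at 37 C. One-Glo reagent was added and luminescence read after 30 min at room temperature.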

[14] = target: Nuclear receptor subfamily 1 group I member 2 (Homo sapiens) (UniProt O75469); assay: Human pregnane X receptor (PXR) activation by small molecules, qHTS assay (AID 1346985); note: nearly all actives have a fitted effect of over 40% in size
Summary of the method: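 DPX-2 cells (HepG2 co-transfected with a PXR response element and a CYP3A4-promoter luciferase construct) were seeded at 2,000 per well, rested 5 hr at 37C, then exposed to DMSO-dissolved compounds for 24 hr. Activation was read as luciferase luminescence.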

[15] = target: Nuclear receptor subfamily 1 group I member 2 (Homo sapiens) (UniProt O75469); assay: CYP3A4 induction through human pregnane X receptor (PXR) by small molecules, qHTS assay (AID 1346984); note: nearly all actives have a fitted effect of over 40% in size
Summary of the method: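 HepG2-derived DPX-2 line carrying PXR plus a CYP3A4-promoter luciferase reporter; cells plated 5 hr, compound-exposed 24 hr at 37C. CYP3A4 activity probed with 3uM (final) Luciferin-IPA for 3hr, then luciferase read after One-Glo.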
% is set by controls: 0 for no effect and ±100 for the full control effect.

CC(C)C(=O)OCCc1ccccc1
inactive: Potency [1] | Potency [2] | Potency [3] | outcome [4] | Potency [5] | Potency [6] | Potency [7] | Potency [8] | Potency [9]

Cc1cc(NC(=O)C2=C(O)c3ccccc3S(=O)(=O)N2C)no1
inactive: Potency [1] | Potency [2] | Potency [3] | outcome [4] | Potency [5] | Potency [6] | Potency [8]

CCN(CC)CC(=O)Nc1c(C)cccc1C
inactive: Potency [1] | Potency [2] | Potency [3] | Potency [5]

CCOC(=O)/C=C/c1ccccc1
inactive: Potency [1] | Potency [2] | Potency [3] | outcome [4] | Potency [5] | Potency [8] | Potency [9]
active: Potency [6] 71 µM | Potency [7] 35.6 µM

C=C(C)C(=O)OCCNC(C)(C)C
active: Potency [6] 70.9 µM | Potency [7] 35.5 µM
inactive: Potency [1] | Potency [2] | Potency [3] | Potency [5] | Potency [10] | Potency [11] | Potency [12] | Potency [8] | Potency [9]

CCCCOCCOC(=O)COc1nc(Cl)c(Cl)cc1Cl
inactive: Potency [1] | Potency [2] | Potency [3] | outcome [4] | Potency [5] | Potency [12] | Potency [9]
active: Potency [6] 31.7 µM

COc1ccc(Br)c(C)c1
active: Potency [6] 36 µM
inactive: Potency [1] | Potency [2] | Potency [3] | outcome [4] | Potency [10] | Potency [11] | Potency [12] | Potency [8] | Potency [9]

COCCOC(=O)C1=C(C)NC(C)=C(C(=O)OC(C)C)C1c1cccc([N+](=O)[O-])c1 (configuration not stated)
inactive: Potency [1] | Potency [2] | outcome [4] | Potency [8]
active: Potency [3] 21.1 µM

BrCc1cccc(Oc2ccccc2)c1
inactive: Potency [1] | Potency [2] | Potency [3] | outcome [4] | Potency [8] | Potency [9]
active: Potency [10] 61.1 µM | Potency [11] 35.6 µM | Potency [6] 7.96 µM | Potency [12] 79.6 µM | Potency [7] 39.9 µM

CCOC(=O)CC(=O)c1ccccc1
inactive: Potency [1] | Potency [2] | Potency [3] | outcome [4] | Potency [8] | Potency [9]
active: Potency [10] 68.6 µM | Potency [6] 39.9 µM | Potency [12] 35.6 µM

CC(C)=CCOC(=O)c1ccccc1
inactive: Potency [1] | Potency [2] | Potency [3] | outcome [4] | Potency [11] | Potency [6] | Potency [12] | Potency [8] | Potency [9]

C[C@H](N)[C@H](O)c1cccc(O)c1
inactive: Potency [1] | Potency [2] | Potency [3] | outcome [4] | Potency [10] | max activation [13] -0.575% | Potency [14] | Potency [6] | Potency [7] | Potency [8] | Potency [9]

CCCCC(CC)COCCO (configuration not stated)
inactive: Potency [1] | Potency [2] | Potency [3] | outcome [4] | Potency [10] | Potency [11] | Potency [6] | Potency [12] | Potency [8] | Potency [9]
active: Potency [7] 17.8 µM

CCCC/C=C\CCCCCCCCCC=O
inactive: Potency [1] | Potency [2] | Potency [3] | outcome [4] | Potency [5] | Potency [12] | Potency [7] | Potency [8] | Potency [9]

O=C(/N=N/C(=O)OCc1ccccc1)OCc1ccccc1
active: Potency [10] 30.6 µM | Potency [6] 1.78 µM | Potency [12] 14.2 µM | Potency [7] 17.8 µM | Potency [9] 39.9 µM
inactive: Potency [1] | Potency [2] | Potency [3] | outcome [4] | Potency [11]

O=Cc1ccc(Cl)c(Cl)c1
inactive: Potency [1] | Potency [2] | Potency [3] | outcome [4] | Potency [10] | Potency [11] | Potency [6] | Potency [12] | Potency [8] | Potency [9]

CCCCCCCCC1CCC(=O)O1 (configuration not stated)
inactive: Potency [1] | Potency [2] | Potency [3] | outcome [4] | Potency [8] | Potency [9]
active: Potency [10] 30.6 µM | Potency [6] 56.4 µM | Potency [12] 71 µM

C=C(C)C(=O)OCCOP(=O)(O)OCCOC(=O)C(=C)C
inactive: Potency [1] | Potency [2] | Potency [3] | Potency [5] | Potency [10] | Potency [11] | Potency [6] | Potency [12] | Potency [8] | Potency [9]

CCCCCCOC(=O)CC
inactive: Potency [1] | Potency [2] | Potency [3] | outcome [4] | Potency [10] | Potency [6] | Potency [12] | Potency [7] | Potency [8] | Potency [9]

FC(F)(F)c1ccccc1-n1ccnc1
active: Potency [11] 2.19 µM | Potency [6] 5.49 µM | Potency [7] 5.49 µM
inactive: Potency [1] | Potency [2] | Potency [3] | outcome [4] | Potency [10] | Potency [8]

CCOCCOC(=O)/C=C/c1ccc(OC)cc1
active: Potency [6] 34.7 µM | Potency [12] 13.8 µM | Potency [7] 7.76 µM
inactive: Potency [1] | Potency [2] | Potency [3] | outcome [4] | Potency [10] | Potency [8] | Potency [9]

NNc1nnc(NN)c2ccccc12
active: Potency [12] 34.7 µM | Potency [7] 36.3 µM
inactive: Potency [1] | Potency [2] | Potency [3] | Potency [5] | Potency [10] | Potency [15] | Potency [14] | Potency [6] | Potency [8]

— PubChem BioAssay (Tox21)
